For 15 sequences, binding signal results are on record in PMC3218832.

Targets include RELARELA (p65 homodimer) (Homo sapiens, UniProt Q04206 1-307); p50p50 homodimer (Homo sapiens, UniProt P19838 7-356); RELB subunit;p50 subunit (Homo sapiens;Homo sapiens, UniProt Q01201;P19838 120-401;7-356).
Common to all, as to experiment: protein binding microarray; high values mean tight binding
Common to all, as to details: dsDNA, one strand shown

Another assay has as its target T1, p52p52 homodimer (Homo sapiens, UniProt Q00653 4-332).
T1 sequence: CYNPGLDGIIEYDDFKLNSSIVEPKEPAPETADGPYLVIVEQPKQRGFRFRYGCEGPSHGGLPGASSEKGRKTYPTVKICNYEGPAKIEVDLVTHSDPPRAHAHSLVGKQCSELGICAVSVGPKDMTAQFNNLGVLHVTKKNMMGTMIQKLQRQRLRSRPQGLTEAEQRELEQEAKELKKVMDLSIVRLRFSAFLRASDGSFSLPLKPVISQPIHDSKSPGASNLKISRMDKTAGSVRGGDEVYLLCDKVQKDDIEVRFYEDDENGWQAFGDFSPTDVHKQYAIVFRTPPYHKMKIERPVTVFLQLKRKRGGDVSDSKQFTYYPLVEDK

Assay [1] concerns the target RELA (p65) subunit of heterodimer;p50 subunit (Homo sapiens;Homo sapiens, UniProt Q04206;P19838 1-307;7-356).
Assay [2] has as its target RELA (p65) subunit of heterodimer;p52 subunit (Homo sapiens;Homo sapiens, UniProt Q04206;Q00653 1-307;4-332).
A further assay addresses T2, RELB subunit;p52 subunit (Homo sapiens;Homo sapiens, UniProt Q01201;Q00653 120-401;4-332).
T2 sequence 1: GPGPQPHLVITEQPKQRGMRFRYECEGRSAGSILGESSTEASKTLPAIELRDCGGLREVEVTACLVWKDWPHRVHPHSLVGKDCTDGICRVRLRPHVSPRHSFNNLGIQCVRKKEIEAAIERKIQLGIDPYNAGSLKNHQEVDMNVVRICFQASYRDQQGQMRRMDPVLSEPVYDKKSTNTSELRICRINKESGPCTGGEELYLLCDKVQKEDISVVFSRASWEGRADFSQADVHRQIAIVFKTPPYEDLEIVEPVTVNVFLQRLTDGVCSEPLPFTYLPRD
T2 sequence 2: T1 sequence

Assay [3] addresses C-Rel subunit;p50 subunit (Homo sapiens;Homo sapiens, UniProt Q04864;P19838 1-285;7-356).
For assay [4], the target named is T3, C-Rel subunit;p52 subunit (Homo sapiens;Homo sapiens, UniProt Q04864;Q00653 1-285;4-332).
T3 sequence 1: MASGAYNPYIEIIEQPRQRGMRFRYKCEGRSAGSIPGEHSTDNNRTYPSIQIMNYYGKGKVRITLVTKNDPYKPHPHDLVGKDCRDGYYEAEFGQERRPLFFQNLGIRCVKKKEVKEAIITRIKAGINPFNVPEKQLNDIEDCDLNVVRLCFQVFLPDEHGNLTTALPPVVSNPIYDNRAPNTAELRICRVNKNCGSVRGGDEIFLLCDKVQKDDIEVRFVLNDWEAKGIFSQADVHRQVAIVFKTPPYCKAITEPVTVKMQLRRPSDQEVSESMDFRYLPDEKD
T3 sequence 2: T1 sequence

Chain of RELARELA (p65 homodimer) (Q04206 1-307): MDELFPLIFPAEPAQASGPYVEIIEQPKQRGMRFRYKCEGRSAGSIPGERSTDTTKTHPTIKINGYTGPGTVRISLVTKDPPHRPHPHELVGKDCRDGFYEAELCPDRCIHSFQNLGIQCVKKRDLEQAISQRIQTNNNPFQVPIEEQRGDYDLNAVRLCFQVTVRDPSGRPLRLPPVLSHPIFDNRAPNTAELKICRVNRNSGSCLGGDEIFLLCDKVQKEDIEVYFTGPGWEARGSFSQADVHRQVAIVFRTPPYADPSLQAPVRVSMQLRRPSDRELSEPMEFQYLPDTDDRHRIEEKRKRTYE
Chain of RELA (p65) subunit of heterodimer;p50 subunit (Q04206 1-307, chain 1 of 2): as the sequence (Q04206 1-307) above
Chain of RELA (p65) subunit of heterodimer;p50 subunit (P19838 7-356, chain 2 of 2): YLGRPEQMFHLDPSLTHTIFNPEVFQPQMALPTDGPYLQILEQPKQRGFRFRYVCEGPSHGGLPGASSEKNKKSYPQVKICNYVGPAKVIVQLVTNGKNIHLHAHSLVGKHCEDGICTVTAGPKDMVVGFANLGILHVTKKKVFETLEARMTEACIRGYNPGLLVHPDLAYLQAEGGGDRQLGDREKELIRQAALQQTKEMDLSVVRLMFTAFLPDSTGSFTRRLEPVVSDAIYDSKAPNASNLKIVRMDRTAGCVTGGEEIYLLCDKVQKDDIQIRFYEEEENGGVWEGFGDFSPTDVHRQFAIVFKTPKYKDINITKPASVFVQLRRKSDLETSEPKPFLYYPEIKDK
Chain of p50p50 homodimer (P19838 7-356): as the sequence (P19838 7-356, chain 2 of 2) above

CAGGGTCCCCC: the binding signal in the assay with RELARELA (p65 homodimer) was -0.42 z-score; in the assay with p50p50 homodimer it was 0.876 z-score; with p52p52 homodimer, 0.451 z-score; in assay [1], 1.23 z-score; in [2], 0.881 z-score; with RELB subunit;p50 subunit, 1.22 z-score. Moreover, the binding signal with RELB subunit;p52 subunit turned out to be 1.39 z-score; in assay [3], 0.998 z-score; in [4], 0.408 z-score.
For the sequence CAAATGGTCCT, the binding signal in the assay with RELARELA (p65 homodimer) was -0.0232 z-score; with p50p50 homodimer, -1.33 z-score; in the assay with p52p52 homodimer, -0.481 z-score; in assay [1] it was -1.22 z-score; in assay [2] it was -0.808 z-score; in the assay with RELB subunit;p50 subunit, -0.726 z-score. Also, the binding signal with RELB subunit;p52 subunit is -0.534 z-score; in assay [3] it was -1.3 z-score; in [4], -0.727 z-score.
For the sequence AGGAGCCCCCT, the binding signal with RELARELA (p65 homodimer) is -0.528 z-score; with p50p50 homodimer, 1.32 z-score; with p52p52 homodimer, 0.61 z-score; in [1], 1.07 z-score; in assay [2], 0.992 z-score; with RELB subunit;p50 subunit, 1.2 z-score. In addition, the values for the binding signal (with RELB subunit;p52 subunit; in assay [3]; in assay [4]) were 1.26 z-score, 1.02 z-score and 0.757 z-score, respectively.
For the sequence GAGAAACCCCC, the binding signal with RELARELA (p65 homodimer) is 1.35 z-score; with p50p50 homodimer, 1.41 z-score; with p52p52 homodimer, 2.15 z-score; in assay [1] it was 2.14 z-score; in assay [2], 2 z-score; with RELB subunit;p50 subunit, 1.98 z-score. In addition, the binding signal turned out to be 2.04 z-score in the assay with RELB subunit;p52 subunit, 1.45 z-score in assay [3] and 2.14 z-score in assay [4].
With AAAGTCCCCCT, the binding signal came to 0.889 z-score with RELARELA (p65 homodimer); 1.59 z-score in the assay with p50p50 homodimer; 1.86 z-score with p52p52 homodimer; 2.31 z-score in [1]; 1.72 z-score in [2]; 2.26 z-score with RELB subunit;p50 subunit. In addition, the binding signal with RELB subunit;p52 subunit was 2.4 z-score; in assay [3] it was 1.7 z-score; in [4], 1.82 z-score.
As to CAGGAACTCCC, the binding signal is 1.07 z-score with RELARELA (p65 homodimer); 0.648 z-score with p50p50 homodimer; 0.144 z-score with p52p52 homodimer; 0.636 z-score in assay [1]; 0.288 z-score in [2]; 0.322 z-score with RELB subunit;p50 subunit. Further, the binding signal with RELB subunit;p52 subunit was 0.116 z-score; in assay [3], 0.424 z-score; in [4], 0.208 z-score.
On to AAGAAATTCCC, for which the binding signal in the assay with RELARELA (p65 homodimer) worked out at 2.91 z-score; in the assay with p50p50 homodimer it was 1.19 z-score; with p52p52 homodimer it was 1.64 z-score; in [1] it was 1.53 z-score; in assay [2] it was 1.32 z-score; with RELB subunit;p50 subunit it was 1.27 z-score. In addition, the binding signal is 1.39 z-score with RELB subunit;p52 subunit, 1.36 z-score in assay [3] and 1.67 z-score in [4].
Regarding GAGAGTATCCC, the binding signal with RELARELA (p65 homodimer) was -0.187 z-score; with p50p50 homodimer, -0.91 z-score; in the assay with p52p52 homodimer it was -0.43 z-score; in assay [1], -0.602 z-score; in assay [2], -0.673 z-score; with RELB subunit;p50 subunit it was -0.546 z-score. In addition, the binding signal with RELB subunit;p52 subunit was -0.687 z-score; in assay [3] it was -0.656 z-score; in [4] it was -0.641 z-score.
For the sequence CGAATGATCCT, the binding signal is -0.807 z-score with RELARELA (p65 homodimer); -1.92 z-score in the assay with p50p50 homodimer; -0.659 z-score in the assay with p52p52 homodimer; -0.966 z-score in assay [1]; -0.935 z-score in assay [2]; -1.16 z-score in the assay with RELB subunit;p50 subunit. In addition, the binding signal is -0.928 z-score with RELB subunit;p52 subunit, -1.72 z-score in [3] and -0.968 z-score in assay [4].
As to CAATGCACCCT, the binding signal was -0.473 z-score with RELARELA (p65 homodimer); -0.555 z-score with p50p50 homodimer; -0.333 z-score with p52p52 homodimer; -0.616 z-score in [1]; -0.779 z-score in assay [2]; -0.601 z-score with RELB subunit;p50 subunit. The binding signal in the assay with RELB subunit;p52 subunit was -0.639 z-score; in [3], -1 z-score; in assay [4], -0.653 z-score.
Take GGATTCATCCT: the binding signal is -0.727 z-score with RELARELA (p65 homodimer); -2.29 z-score with p50p50 homodimer; -0.817 z-score in the assay with p52p52 homodimer; -1.18 z-score in assay [1]; -0.991 z-score in assay [2]; -1.18 z-score in the assay with RELB subunit;p50 subunit. Further, the values for the binding signal (with RELB subunit;p52 subunit; in assay [3]; in [4]) were -0.967 z-score, -1.49 z-score and -0.792 z-score, respectively.
For the sequence GGATTTTCCCC, the binding signal was 3.79 z-score in the assay with RELARELA (p65 homodimer); 1.16 z-score with p50p50 homodimer; 2.75 z-score with p52p52 homodimer; 2.27 z-score in assay [1]; 2.49 z-score in assay [2]; 2.15 z-score with RELB subunit;p50 subunit. The binding signal with RELB subunit;p52 subunit turned out to be 2.39 z-score; in assay [3], 1.94 z-score; in [4], 2.19 z-score.
For GGGTGTTTCCT, the binding signal with RELARELA (p65 homodimer) is 1.42 z-score; in the assay with p50p50 homodimer, 0.575 z-score; with p52p52 homodimer, 1.06 z-score; in assay [1], 0.736 z-score; in assay [2] it was 0.987 z-score; in the assay with RELB subunit;p50 subunit, 0.102 z-score. Moreover, the binding signal was determined as 1.16 z-score with RELB subunit;p52 subunit, 0.695 z-score in assay [3] and 1.43 z-score in [4].
Regarding CGAAAAATCCT, the binding signal was 0.627 z-score in the assay with RELARELA (p65 homodimer); -0.702 z-score in the assay with p50p50 homodimer; -0.361 z-score with p52p52 homodimer; -0.584 z-score in assay [1]; -0.435 z-score in assay [2]; -0.775 z-score in the assay with RELB subunit;p50 subunit. The figures for the binding signal (with RELB subunit;p52 subunit; in assay [3]; in assay [4]) were -0.584 z-score, -0.32 z-score and -0.29 z-score, respectively.
Take CAAGTAATCCC: the binding signal was -0.158 z-score in the assay with RELARELA (p65 homodimer); -0.156 z-score with p50p50 homodimer; -0.0587 z-score in the assay with p52p52 homodimer; -0.365 z-score in [1]; -0.426 z-score in assay [2]; -0.117 z-score in the assay with RELB subunit;p50 subunit. The binding signal with RELB subunit;p52 subunit is -0.123 z-score; in assay [3], 0.0809 z-score; in [4], -0.302 z-score.
